# Laboratory results from PubChem BioAssay (NCATS).
# Inconclusive results are not listed. A call without a number means that no potency is given here. The source made the active and inactive calls. Unless noted, the call rests on the fitted dose curve.
# Test system: not listed separately
# Assay: Primary qHTS for Vero E6 cytotoxicity: counterscreen for inhibitors of SARS-S pseudo-typed particle cell entry (AID 1479150)
# Conditions: cell viability; series mostly up to 57.1 µM
Compound,Potency,outcome,"activity change, negative = cytotoxicity"
CC[C@H](C)C(=O)O[C@H]1C[C@H](O)C=C2C=C[C@H](C)[C@H](CC[C@@H](O)C[C@@H](O)CC(=O)O)[C@H]21,inactive,,
O=C(NCCO[N+](=O)[O-])c1cccnc1,inactive,,
O=C(NC(Cc1cc(=O)[nH]c2ccccc12)C(=O)O)c1ccc(Cl)cc1 (stereo not given),inactive,,
COc1cc(C)nc(-n2nc(C)cc2OC)n1,inactive,,
Cc1nc2ccc(CN(C)c3ccc(C(=O)N[C@@H](CCC(=O)O)C(=O)O)s3)cc2c(=O)[nH]1,inactive,,
CCS(=O)(=O)CCn1c([N+](=O)[O-])cnc1C,inactive,,
CC(C)Cc1ccc(CC(=O)O)cc1,inactive,,
O=C(O[C@H]1CN2CCC1CC2)N1CCc2ccccc2[C@@H]1c1ccccc1,inactive,,
C[N+](C)(C)CCCCCC[N+](C)(C)C,inactive,,
CC(C)NC(C)C,inactive,,
CC(=O)OCC(=O)[C@H]1CC[C@H]2[C@@H]3CCC4=CC(=O)CC[C@]4(C)[C@H]3CC[C@]12C,inactive,,
CN1C(C(=O)Nc2ccccn2)=C(O)c2sccc2S1(=O)=O,inactive,,
C/C=C1\[C@H]2C=C(C)C[C@]1(N)c1ccc(=O)[nH]c1C2,inactive,,
N#CSCC(=O)O,inactive,,
CN(C)CCOc1ccc(/C(=C(/CCCl)c2ccccc2)c2ccccc2)cc1,inactive,,
Cc1c(C)c2c(c(C)c1O)CCC(C)(COc1ccc(CC3SC(=O)NC3=O)cc1)O2 (stereo not given),inactive,,
CCCCC(CC)CN1CN(CC(CC)CCCC)CC(C)(N)C1 (stereo not given),inactive,,
NC(N)=NS(=O)(=O)c1ccc(N)cc1,inactive,,
C=C1[C@H](CO)[C@@H](O)C[C@@H]1n1cnc2c(=O)[nH]c(N)nc21,inactive,,

Compound,Potency,outcome,"activity change, negative = cytotoxicity"
NC(CO)(CO)CO,inactive,,
c1ccc2c(c1)CCCC2C1=NCCN1 (stereo not given),inactive,,
O=C(/C=C/c1ccccc1)OCc1ccccc1,inactive,,
CN1[C@@H]2CC[C@H]1CC(OC(c1ccccc1)c1ccccc1)C2 (stereo not given in full),inactive,,
C[C@H]1O[C@@H](n2cc(F)c(=O)[nH]c2=O)[C@H](O)[C@@H]1O,inactive,,
c1ccc2c(c1)sc1ccccc12,inactive,,
O=C1[O][Bi][O]c2ccccc21,,inactive [at 0.573 µM],
COc1ccc(C(=O)c2ccccc2O)c(O)c1,inactive,,
COC(=O)C1=C(C)NC(C)=C(C(=O)OCC(C)=O)C1c1ccccc1[N+](=O)[O-] (stereo not given),inactive,,
CCN(CC)CC#CCOC(=O)C(O)(c1ccccc1)C1CCCCC1 (stereo not given),inactive,,
NCCCNCCSP(=O)(O)O,,,2.55% [at 11.4 µM] (inactive)
CCCCCCCCCCOc1cc2c(=O)c(C(=O)OCC)c[nH]c2cc1OCC,,,1.57% [at 5.34 µM] (inactive)
CC(C)(C)NCC(O)c1cc(O)cc(O)c1 (stereo not given),inactive,,
CCCCCCCCCCCC(=O)[O][Sn]([CH2]CCC)([CH2]CCC)[O]C(=O)CCCCCCCCCCC,inactive,,
C[C@@H]1CN(c2c(F)c(F)c3c(=O)c(C(=O)O)cn(C4CC4)c3c2F)C[C@H](C)N1,inactive,,
CCc1oc2ccccc2c1C(=O)c1cc(I)c(O)c(I)c1,inactive,,
CCOC(=O)C1=C(COCCN)NC(C)=C(C(=O)OC)C1c1ccccc1Cl (stereo not given),inactive,,
CO/N=C(/C(=O)N[C@@H]1C(=O)N2C(C(=O)OCOC(=O)C(C)(C)C)=C(C)CS[C@H]12)c1csc(N)n1,inactive,,

# Target: Calcium and integrin-binding protein 1 (Homo sapiens) (UniProt Q99828)
# Sequence (Q99828 whole entry, looked up): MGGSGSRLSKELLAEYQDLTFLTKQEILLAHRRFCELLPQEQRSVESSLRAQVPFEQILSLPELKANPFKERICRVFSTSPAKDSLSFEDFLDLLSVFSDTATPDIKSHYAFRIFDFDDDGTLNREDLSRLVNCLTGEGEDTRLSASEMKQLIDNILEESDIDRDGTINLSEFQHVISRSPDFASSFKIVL
# Assay: Primary qHTS for Identification of Calcium Integrin Binding Protein 1 (CIB1) Competitor (AID 1508620; active means well fitted inhibition curve with a large enough effect;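 further: GST tagged CIB1 binding a fluorescein labelled alphaIIb integrin peptide tracer; top concentration of the series differs between compounds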)
# Conditions: CIB1-GST / FITC-alphaIIb peptide fluorescence polarization; series mostly up to 114 µM
# Summary of the method: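 CIB1-GST (1 uM final) and compound incubated 15 min at room temperature before adding FITC-alphaIIb peptide tracer (100 nM final). Competition for binding read by fluorescence polarization (ex 480, em 540) after another 15 min at room temperature.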
row,Compound,Potency
1,CC(C)NC(C)C,inactive
2,c1ccc2c(c1)sc1ccccc12,inactive
3,CCC(CC)(CNC(=O)CCCO)c1cccc(OC)c1,inactive
